# PubChem BioAssay (NCATS)
# Results filed as inconclusive are left out. The source made the active and inactive calls. Unless noted, calls follow the shape of the dose curve; as a rule, active = well fitted curve in either direction with a large enough effect (not every such curve was filed as active); inconclusive = small, poorly fitted or top-dose-only effect, or another doubt; inactive = flat fitted curve, though single readings scatter.
# Tests used:
# [1] = target: Lysosomal acid glucosylceramidase (Homo sapiens) (UniProt P04062); assay: Glucocerebrosidase-p2 (AID 348; in the data active = potency below about 10 µM; also: potency is read from the fitted curve at half-maximal effect); settings: purified GBA, blue fluorogenic substrate, 40 min
# How it was run: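 Normal human glucocerebrosidase (0.2 nM) with blue fluorogenic substrate (80 uM final) in citrate/phosphate pH 5.9 with 10mM sodium taurocholate, 0.01% tween-20; 40 min RT, NaOH/glycine stop; fluorescence Ex 365/Em 440; AC50 from a titration from 0.6 nM upwards.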
# [2] = target: Glucocorticoid receptor (Homo sapiens) (UniProt P04150); assay: GR-GFP Redistribution (AID 450;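 active = compounds whose dose series gives a full or clear partial fitted curve of increased nuclear translocation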; also: potency is read from the fitted curve at half-maximal effect); settings: U2OS GR-GFP nuclear translocation, laser cytometry, 2 h
# [3] = target: Glucocorticoid receptor (Homo sapiens) (UniProt P04150); assay: GR-EFC Redistribution (AID 451; calls by dose curve; also: potency is read from the fitted curve at half-maximal effect); settings: CHO-K1 GR-EFC translocation, beta-gal luminescence, 2 h
# How it was run: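 CHO-K1 cells expressing nuclear EA and GR-ED fragments of b-gal; compounds titrated up to 46 uM final, 2 h at 37 C. GR nuclear translocation read as complemented b-gal luminescence after 1 h RT detection.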
# [4] = target: Mitogen-activated protein kinase 10 (Mus musculus) (UniProt Q61831); assay: JNK3 AlphaScreen Assay (AID 530); settings: JNK3 lysate, c-Jun phosphorylation; series mostly up to 57.1 µM;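 also: kinase came from lysate of stimulated human HepG2 cells; signal reports phosphorylation of biotinylated GST-cJun 1-79 at Ser73 with 10 µM ATP; % is scaled to controls: 0 for no effect and ±100 for the full control effect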
# How it was run: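 Activity was read by AlphaScreen after JNK3-containing HepG2 lysate (cytokine pre-activated) phosphorylated biotinylated GST-cJun with 10 uM ATP at room temperature. Phospho-Ser73 cJun antibody with Protein-A acceptor beads provided detection.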
# [5] = target: 3',5'-cyclic-AMP phosphodiesterase 4B (Homo sapiens) (UniProt Q07343); assay: qHTS Assay for Inhibitors of PDE-IV (AID 607; active = well fitted activation curve with a large enough effect in the main read-out, with a control signal flat, not every such curve was filed as active; also: % of control where 0% means no effect); settings: HEK293 ACTOne CNG channel cells, membrane potential fluorescence; series mostly up to 22.9 µM
# How it was run: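 Cell-based read-out of cAMP via a modified cyclic nucleotide-gated channel and membrane potential dye (535/590 nm) in HEK293 cells expressing PDE4 endogenously. Compounds tested up to 22.9 uM final; 100 uM RO 20-1724 reference.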
# [6] = target: Cytochrome P450 3A4 (Homo sapiens) (UniProt P08684); assay: qHTS Assay for Activators of Cytochrome P450 3A4 (AID 885; active = well fitted curve in the direction sought with a large enough effect; an effect the other way counts as inactive or inconclusive; also: nearly all actives have a fitted effect of over 65% in size; also: potency is read from the fitted curve at half-maximal effect); settings: recombinant CYP3A4, Luciferin-PPXE luminescence, 60 min; series mostly up to 57.1 µM
# How it was run: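 Luminescent readout of luciferin formed from 25 uM Luciferin-PPXE (KM level) by 20 nM CYP3A4 in 200 mM KPO4, with 60 min NADPH-driven reaction at room temperature after 10 min compound exposure. Ketoconazole (57 uM) defined 100% inhibition.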
# [7] = qHTS Assay for Identification of Small Molecule Agonists for Hypoxia Response Element Signaling Pathway (AID 914; active = well fitted activation curve with a large enough effect in the signal ratio, with a control signal flat, not every such curve was filed as active; the % refers to the signal ratio; also: potency is read from the fitted curve at half-maximal effect); settings: ME-180 HRE-bla reporter, beta-lactamase ratio, CoCl2, 17 h; activation: stronger effect = higher value
# How it was run: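 HRE-bla ME-180 assay for agonist-like enhancement of an EC50 CoCl2 stimulus: 17 h at 37 degrees Celsius, CCF4 for 2.5 h, ratiometric 460/530 nm signal converted to %Activity and fitted to AC50.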
# [8] = Primary qHTS for small molecule stabilizers of the endoplasmic reticulum resident proteome: Secreted ER Calcium Modulated Protein (SERCaMP) assay (AID 1508630; active = well fitted curve in the direction sought with a large enough effect; an effect the other way counts as inactive or inconclusive; also: % is scaled to controls: 0 for no effect and ±100 for the full control effect); settings: SH-SY5Y GLuc-SERCaMP (Gaussia luciferase released on ER calcium loss) secretion, thapsigargin, luminescence; series mostly up to 38.4 µM
# How it was run: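 The SH-SY5Y reporter protocol was run at 3 concentrations up to 38.3 uM (primary) or 11 concentrations (follow-up): 16 h compound, 100 nM thapsigargin for 4 h, then extracellular luciferase luminescence.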
# [9] = NFAT Signaling Pathway (AID 444); settings: Jurkat NFAT-bla M1, carbachol, beta-lactamase ratio, 5 h; at 7.69 µM (top of the series) unless noted;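 also: carbachol stimulus at about its EC50 of 1 µM final; % is scaled to controls: 0 for no effect and ±100 for the full control effect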
# How it was run: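 Jurkat cells with NFAT-driven β-lactamase reporter and co-expressed M1 receptor, stimulated with carbachol (final 1 uM, ~EC50), compound titration, 5 h at 37 °C. CCF4 loaded 1 h at RT; 460/530 nm ratio gave %activity and AC50.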
# [10] = Stat Signaling Pathway (AID 446); settings: ME-180 SIE beta-lactamase reporter, IL-6 stimulated, 5 h; at 7.69 µM (top of the series) unless noted;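 also: ME-180 cervical cancer cells given 40 pM IL-6 alongside compound; SIE-controlled beta-lactamase reporter measured as 460/530 nm FRET emission ratio; % is scaled to controls: 0 for no effect and ±100 for the full control effect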
# How it was run: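 FRET read-out (405 nm excitation, 460/530 nm emission) of a beta-lactamase reporter under a STAT-inducible element in ME-180 cervical carcinoma cells. Cells with compound receive 40 pM IL-6 for 5 h. Values are normalised to AC90 stimulation and AC90 JAK-inhibitor controls.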
# [11] = AP1 Signaling Pathway (AID 357); settings: ME-180 (cervical carcinoma) AP-1-bla reporter, EGF-induced, beta-lactamase ratio, 5 h; at 7.69 µM (top of the series) unless noted
# How it was run: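 First, ME-180 AP-1-bla cells were cultured overnight at 37 °C in low-serum Opti-MEM. Next, titrated compounds with EC50 EGF were incubated 5 hours. Finally, CCF4 was added for 2.5 hours and the 460/530 nm ratio recorded.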
# [12] = target: Cytochrome P450 1A2 (Homo sapiens) (UniProt P05177); assay: p450-cyp1a2 (AID 410; calls by dose curve; also: potency is read from the fitted curve at half-maximal effect;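 as to activity change, negative = inhibition: -100% = full effect of reference inhibitor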); settings: recombinant CYP1A2, luciferin-ME demethylation, luminescence; series mostly up to 57 µM
# How it was run: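 Luminescent demethylation readout: Luciferin-ME (100uM, equal to Km) turned over by 20nM CYP1A2 for 60 min at room temperature after NADPH regeneration addition, following 10 min compound preincubation. Normalization used 57 uM furafylline as full inhibition.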
# [13] = target: Cytochrome P450 2C9 (Homo sapiens) (UniProt P11712); assay: qHTS Assay for Inhibitors and Substrates of Cytochrome P450 2C9 (AID 883; active = well fitted curve in the direction sought with a large enough effect; an effect the other way counts as inactive or inconclusive; also: potency is read from the fitted curve at half-maximal effect; nearly all actives have a fitted effect of over 60% in size); settings: recombinant CYP2C9, luciferin-H luminescence, 60 min; series mostly up to 57.1 µM
# How it was run: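 Signal: luciferase luminescence reporting luciferin produced by CYP2C9. Conditions: 10nM enzyme, Luciferin-H 100uM at KM, 25mM KPO4, 37C, 60 min NADPH-driven reaction. Reference: 57uM sulphaphenazole as 100% inhibition.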
# [14] = target: Cytochrome P450 3A4 (Homo sapiens) (UniProt P08684); assay: qHTS Assay for Inhibitors and Substrates of Cytochrome P450 3A4 (AID 884; active = well fitted curve in the direction sought with a large enough effect; an effect the other way counts as inactive or inconclusive; also: nearly all actives have a fitted effect of over 50% in size; also: potency is read from the fitted curve at half-maximal effect); settings: recombinant CYP3A4, Luciferin-PPXE luminescence; series mostly up to 57.1 µM
# How it was run: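 Luminescent readout of luciferin produced by CYP3A4 (20 nM) dealkylation of Luciferin-PPXE, 25 uM (its KM). NADPH-driven reaction ran 60 min at RT after 10 min compound preincubation; data scaled to 57 uM ketoconazole as 100% inhibition.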
# [15] = Confirmation and Secondary Assay for Modulators of Hemoglobin Beta Chain Splicing at IVS2 654 locus (AID 910; active = well fitted curve in the direction sought with a large enough effect; an effect the other way counts as inactive or inconclusive;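 also: HeLa cells stably carrying EGFP split by mutant beta-globin IVS2-654 intron; % of control where 0% means no effect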); settings: HeLa EGFP-654 splicing reporter, GFP fluorescence, 48 h; series mostly up to 38.3 µM
# How it was run: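 HeLa cells stably expressing EGFP interrupted by β-globin IVS2-654 intron, seeded overnight in Opti-MEM/2% FCS, then treated 2 days at 37 °C. Restored splicing read as total peak GFP intensity per well by laser scanning cytometry (488 nm excitation, 500–520 nm emission); 500 nM antisense PNA as control.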
# [16] = Confirmation and Secondary Assay for Modulators of Hemoglobin Beta Chain Splicing at IVS2 705 locus (AID 930; active = well fitted curve in the direction sought with a large enough effect; an effect the other way counts as inactive or inconclusive;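 also: HeLa cells stably expressing the EGFP-705 splicing reporter; GFP fluorescence per well restored by corrected splicing of the IVS2-705 intron in EGFP; % of control where 0% means no effect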); settings: HeLa EGFP-705 splicing reporter, GFP fluorescence, 48 h; series mostly up to 38.3 µM
# How it was run: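 HeLa IVS2-705 EGFP reporter cells, 500/well, compound 2 d at 37C; correct splicing yields fluorescent EGFP. Control: 500 nM antisense PNA. Read-out: total peak GFP intensity.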
# Chain of 3',5'-cyclic-AMP phosphodiesterase 4B (Homo sapiens) (Q07343 whole entry, looked up): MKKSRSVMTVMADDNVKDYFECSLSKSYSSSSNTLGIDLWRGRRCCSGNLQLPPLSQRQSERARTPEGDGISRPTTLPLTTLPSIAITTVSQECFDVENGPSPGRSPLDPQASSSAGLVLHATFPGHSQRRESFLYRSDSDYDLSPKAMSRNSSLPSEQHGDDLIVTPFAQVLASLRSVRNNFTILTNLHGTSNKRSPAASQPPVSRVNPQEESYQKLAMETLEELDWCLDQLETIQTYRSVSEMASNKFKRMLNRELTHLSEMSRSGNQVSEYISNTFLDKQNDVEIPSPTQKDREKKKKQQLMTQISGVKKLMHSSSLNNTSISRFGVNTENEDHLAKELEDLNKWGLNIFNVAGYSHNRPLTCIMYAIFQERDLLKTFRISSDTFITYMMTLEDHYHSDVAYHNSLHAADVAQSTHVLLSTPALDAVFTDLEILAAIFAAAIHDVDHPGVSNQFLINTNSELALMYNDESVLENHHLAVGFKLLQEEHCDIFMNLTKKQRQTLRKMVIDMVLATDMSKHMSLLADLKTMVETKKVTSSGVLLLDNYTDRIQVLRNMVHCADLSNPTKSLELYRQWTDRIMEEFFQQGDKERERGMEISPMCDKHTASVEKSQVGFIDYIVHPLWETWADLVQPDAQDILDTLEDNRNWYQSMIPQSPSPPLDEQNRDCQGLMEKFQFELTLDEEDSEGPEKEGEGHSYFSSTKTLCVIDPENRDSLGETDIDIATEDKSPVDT
# Chain of Cytochrome P450 3A4 (Homo sapiens) (P08684 whole entry, looked up): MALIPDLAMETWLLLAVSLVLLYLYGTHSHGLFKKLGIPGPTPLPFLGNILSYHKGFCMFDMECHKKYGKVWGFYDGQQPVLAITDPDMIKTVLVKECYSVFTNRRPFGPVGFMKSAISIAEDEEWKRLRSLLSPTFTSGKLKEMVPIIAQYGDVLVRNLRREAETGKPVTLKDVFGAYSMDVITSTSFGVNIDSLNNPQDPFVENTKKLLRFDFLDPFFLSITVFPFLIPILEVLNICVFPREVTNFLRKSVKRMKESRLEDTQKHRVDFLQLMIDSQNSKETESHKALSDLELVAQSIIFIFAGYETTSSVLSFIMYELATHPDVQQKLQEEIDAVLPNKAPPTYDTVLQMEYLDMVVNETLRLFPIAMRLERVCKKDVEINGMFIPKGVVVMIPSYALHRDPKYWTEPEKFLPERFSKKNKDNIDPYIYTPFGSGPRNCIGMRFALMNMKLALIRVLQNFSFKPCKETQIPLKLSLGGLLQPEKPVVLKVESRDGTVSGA
# Chain of Lysosomal acid glucosylceramidase (Homo sapiens) (P04062 whole entry, looked up): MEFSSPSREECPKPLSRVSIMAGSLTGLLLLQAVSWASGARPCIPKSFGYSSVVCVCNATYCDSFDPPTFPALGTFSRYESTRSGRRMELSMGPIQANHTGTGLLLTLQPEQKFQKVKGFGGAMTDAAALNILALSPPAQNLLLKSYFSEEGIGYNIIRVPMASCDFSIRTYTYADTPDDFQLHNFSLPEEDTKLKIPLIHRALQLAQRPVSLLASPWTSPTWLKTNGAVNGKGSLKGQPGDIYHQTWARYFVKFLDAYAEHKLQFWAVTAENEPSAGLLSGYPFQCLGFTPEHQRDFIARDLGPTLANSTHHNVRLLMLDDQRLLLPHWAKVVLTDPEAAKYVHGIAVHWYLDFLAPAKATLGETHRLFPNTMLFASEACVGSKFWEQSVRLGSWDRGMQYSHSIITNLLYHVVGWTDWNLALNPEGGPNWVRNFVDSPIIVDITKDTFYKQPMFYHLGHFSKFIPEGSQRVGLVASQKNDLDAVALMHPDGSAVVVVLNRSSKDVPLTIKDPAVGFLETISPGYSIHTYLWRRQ
# Chain of Cytochrome P450 1A2 (Homo sapiens) (P05177 whole entry, looked up): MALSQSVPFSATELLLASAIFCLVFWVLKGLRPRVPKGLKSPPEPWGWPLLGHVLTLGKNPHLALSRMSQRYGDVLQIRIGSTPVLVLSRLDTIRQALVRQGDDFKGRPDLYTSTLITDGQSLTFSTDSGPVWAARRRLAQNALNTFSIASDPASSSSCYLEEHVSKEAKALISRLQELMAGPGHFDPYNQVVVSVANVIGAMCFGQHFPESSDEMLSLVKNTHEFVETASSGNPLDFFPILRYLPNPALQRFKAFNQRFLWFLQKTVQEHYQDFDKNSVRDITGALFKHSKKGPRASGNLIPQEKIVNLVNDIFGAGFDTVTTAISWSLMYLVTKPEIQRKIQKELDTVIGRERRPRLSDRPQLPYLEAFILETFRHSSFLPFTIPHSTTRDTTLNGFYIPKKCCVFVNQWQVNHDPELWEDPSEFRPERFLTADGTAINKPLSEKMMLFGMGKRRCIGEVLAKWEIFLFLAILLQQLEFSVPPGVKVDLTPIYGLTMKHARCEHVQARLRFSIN
# Chain of Glucocorticoid receptor (Homo sapiens) (P04150 whole entry, looked up, the tested form may be a part): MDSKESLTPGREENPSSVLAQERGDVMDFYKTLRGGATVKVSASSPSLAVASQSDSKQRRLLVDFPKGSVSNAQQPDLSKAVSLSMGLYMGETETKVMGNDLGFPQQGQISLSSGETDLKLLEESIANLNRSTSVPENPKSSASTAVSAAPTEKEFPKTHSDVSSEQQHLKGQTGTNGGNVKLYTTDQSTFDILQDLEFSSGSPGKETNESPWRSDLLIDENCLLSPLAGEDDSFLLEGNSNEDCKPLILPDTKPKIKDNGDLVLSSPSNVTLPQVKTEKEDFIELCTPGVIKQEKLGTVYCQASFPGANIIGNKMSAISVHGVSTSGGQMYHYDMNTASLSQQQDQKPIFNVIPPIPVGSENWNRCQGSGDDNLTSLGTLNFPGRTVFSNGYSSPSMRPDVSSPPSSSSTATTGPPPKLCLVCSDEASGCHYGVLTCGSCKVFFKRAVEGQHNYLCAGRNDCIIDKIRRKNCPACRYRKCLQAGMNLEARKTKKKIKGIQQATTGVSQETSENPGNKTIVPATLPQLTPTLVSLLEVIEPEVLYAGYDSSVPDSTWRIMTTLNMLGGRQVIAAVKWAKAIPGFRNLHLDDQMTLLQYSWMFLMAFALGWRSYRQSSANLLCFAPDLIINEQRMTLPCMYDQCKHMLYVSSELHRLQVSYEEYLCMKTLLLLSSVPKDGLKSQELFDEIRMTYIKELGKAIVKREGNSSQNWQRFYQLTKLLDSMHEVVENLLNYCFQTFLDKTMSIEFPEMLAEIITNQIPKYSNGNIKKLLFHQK
# Chain of Cytochrome P450 2C9 (Homo sapiens) (P11712 whole entry, looked up): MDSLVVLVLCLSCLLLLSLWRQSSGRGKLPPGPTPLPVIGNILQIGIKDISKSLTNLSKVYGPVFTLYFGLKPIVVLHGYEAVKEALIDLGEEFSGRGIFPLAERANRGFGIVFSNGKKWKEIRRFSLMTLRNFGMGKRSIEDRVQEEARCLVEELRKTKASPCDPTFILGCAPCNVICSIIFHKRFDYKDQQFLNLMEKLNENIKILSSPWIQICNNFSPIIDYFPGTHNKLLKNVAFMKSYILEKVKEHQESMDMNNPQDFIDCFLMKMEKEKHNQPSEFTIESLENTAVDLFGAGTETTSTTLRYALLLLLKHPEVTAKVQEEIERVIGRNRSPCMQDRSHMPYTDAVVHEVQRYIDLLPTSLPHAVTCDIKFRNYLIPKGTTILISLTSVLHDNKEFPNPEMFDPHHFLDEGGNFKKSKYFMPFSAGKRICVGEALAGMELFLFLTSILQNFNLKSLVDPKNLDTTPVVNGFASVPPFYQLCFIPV
Structure (SMILES),Potency [1],Potency [2],Potency [3],Potency [4],Potency [5],Potency [6],Potency [7],outcome [8],"activity change, negative = inhibition [9]","activity, negative = inhibition [10]","activity change, negative = inhibition [11]",Potency [12],Potency [13],Potency [14],Potency [15],outcome [16]
CCNc1ncc2nc(-c3cc(F)cc(F)c3)c(=O)n(-c3ccc(OC)cc3)c2n1,> 11.4 µM (inactive),> 9.22 µM (inactive),> 46 µM (inactive),inactive,inactive,inactive,0.398 µM (active),inactive,–,–,–,–,–,–,–,–
O=c1c(-c2ccc(Cl)cc2)nc2cncnc2n1Cc1ccc(F)cc1,> 11.4 µM (inactive),> 9.22 µM (inactive),> 46 µM (inactive),inactive,inactive,inactive,–,inactive,5.72% (inactive),-2.95% (inactive),–,–,–,–,–,–
COc1cccc(Cn2c(=O)c(CCc3ccccc3)nc3cnc(OC)nc32)c1,–,> 9.22 µM (inactive),> 46 µM (inactive),–,–,inactive,–,inactive,-14.6% (inactive),1.12% (inactive),-4.92% (inactive),12.6 µM (active),6.31 µM (active),2.51 µM (active),–,–
COCCn1c(=O)c(-c2cccs2)nc2cnc(Oc3cccc(Cl)c3)nc21,> 11.4 µM (inactive),–,> 46 µM (inactive),–,inactive,–,3.16 µM (active),inactive,–,–,–,–,–,–,–,–
CCNc1ncc2nc(-c3cccc(C#N)c3)c(=O)n(C)c2n1,–,> 9.22 µM (inactive),> 46 µM (inactive),inactive,inactive,inactive,–,inactive,–,30% (inactive),15.2% (inactive),2.51 µM (active),–,–,–,–
O=C(Nc1cccc(F)c1)N1CC[C@@]2(CCCN(C(=O)c3cnccn3)C2)C1,–,–,> 46 µM (inactive),inactive,inactive,inactive,–,inactive,12.9% (inactive),2.65% (inactive),4.63% (inactive),inactive,–,–,–,–
COc1ccc(Oc2ncc3nc(-c4ccccc4)c(=O)n(Cc4cccs4)c3n2)cc1,–,> 9.22 µM (inactive),> 46 µM (inactive),inactive,inactive,–,–,inactive,-1.01% (inactive),-3.78% (inactive),-8.46% (inactive),–,–,–,–,–
COc1ccc(Oc2ncc3ncc(=O)n(CCc4ccccc4)c3n2)cc1,–,> 9.22 µM (inactive),> 46 µM (inactive),inactive,–,inactive,–,inactive,-16.6% (inactive),3.46% (inactive),-14.7% (inactive),0.631 µM (active),–,1.26 µM (active),–,–
O=C(c1cnccn1)N1CCC2(CCCN(c3ccccn3)C2)CC1,–,–,> 46 µM (inactive),inactive,inactive,inactive,–,inactive,–,1.23% (inactive),-13% (inactive),inactive,–,–,–,–
COc1ccc(C(=O)N2CCC3(CCN(C(=O)Nc4cccc(C#N)c4)CC3)CC2)cc1,> 11.4 µM (inactive),–,> 46 µM (inactive),–,–,–,–,inactive,–,-23.9% (inactive),–,–,–,–,–,–
COc1cccc(Nc2ncc3nc(-c4ccc(F)cc4)c(=O)n(C[C@H]4CCCO4)c3n2)c1,> 11.4 µM (inactive),> 9.22 µM (inactive),> 46 µM (inactive),inactive,inactive,–,–,inactive,-9.67% (inactive),-5.57% (inactive),–,–,–,–,–,–
CCNc1ncc2nc(-c3ccccc3)c(=O)n(CCc3ccccc3)c2n1,> 11.4 µM (inactive),> 9.22 µM (inactive),> 46 µM (inactive),inactive,inactive,inactive,1.58 µM (active),inactive,–,–,–,12.6 µM (active),–,–,–,–
COC(=O)N1CCC2(CC1)CCN(c1ccncc1)CC2,–,–,> 46 µM (inactive),inactive,inactive,–,–,inactive,–,20.2% (inactive),6.46% (inactive),inactive,–,–,–,–
O=c1c(-c2cccs2)nc2cnc(Oc3cccc(Cl)c3)nc2n1C[C@H]1CCCO1,> 11.4 µM (inactive),> 9.22 µM (inactive),> 46 µM (inactive),–,inactive,inactive,3.16 µM (active),inactive,–,–,–,3.16 µM (active),3.16 µM (active),–,–,–
COc1ccc(NC(=O)N2CCC3(CC2)CCN(C(=O)c2cccc(F)c2)CC3)cc1,–,–,> 46 µM (inactive),inactive,inactive,12.6 µM (active),–,inactive,8.11% (inactive),0.897% (inactive),-4.05% (inactive),inactive,–,inactive,–,–
COc1ccccc1CNc1nc(-c2ccc(N(C)C)cc2)nc2ccccc12,–,> 46 µM (inactive),> 46 µM (inactive),inactive,inactive,inactive,–,inactive,-29.6% (inactive),20.3% (inactive),1.38% (inactive),2.51 µM (active),–,3.16 µM (active),inactive,inactive
CCNc1ncc2nc(-c3cc(F)cc(F)c3)c(=O)n(-c3ccccc3)c2n1,> 11.4 µM (inactive),> 9.22 µM (inactive),> 46 µM (inactive),inactive,–,–,2.51 µM (active),inactive,–,–,–,–,–,–,–,–
CN(C)c1ncc2nc(-c3ccc(Cl)cc3)c(=O)n(C3CC3)c2n1,> 11.4 µM (inactive),> 9.22 µM (inactive),> 46 µM (inactive),inactive,inactive,–,2.51 µM (active),inactive,–,–,–,–,–,–,–,–
